From PubChem BioAssay (NCI)
This is part of a sample that, as a whole, favours compounds with a hit. Of some 83,000 tested, about 20% had one in any assay.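 Testing used 96-well plates and a 48-hour single-concentration exposure. Example: -40 means 40% of the starting cells died.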 Activity calls are given as the source filed them. The calls were made as follows: active = growth percent below 10; inactive = the rest.

What follows are molecules tested on MDA-MB-468 breast (assay: NCI-60 one-dose screen, 48 h (100 = growth as untreated, 0 = no growth, -100 = all killed)). Conditions: 10 µM unless noted.

SMILES	growth
C=CCOc1ccc2c(c1)CC[C@@H]1[C@@H]2CC[C@@]2(C)[C@H]1CC[C@]2(C)O	81.2% (inactive)
COc1ccc(/C=C/C(=O)c2ccc([N+](=O)[O-])cc2)cc1	94.4% (inactive)
Fc1ccc(-c2cc(C(Cl)Cl)no2)cc1	104% (inactive)
